The record followed here is PubChem BioAssay (Tox21).

Test [1] in a line: qHTS assay to identify small molecule antagonists of the glucocorticoid receptor (GR) signaling pathway - cell viability counter screen (AID 720693). Also: nearly all actives have a fitted effect of over 55% in size. Also: potency is read from the fitted curve at half-maximal effect. Background: In qHTS, concentration-response curves come from the screen itself.
The nature of test [2]: qHTS assay for identifying genotoxic compounds that show differential cytotoxicity against isogenic chicken DT40 cell lines with known DNA damage response pathways - wild type cell line (AID 743012). Also: potency is read from the fitted curve at half-maximal effect; nearly all actives have a fitted effect of over 60% in size. The gist of the method: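 300 wt DT40 cells/well; cpd (DMSO) pintool-transferred after ~0.5 h at 37 C/5% CO2; 40 h incubation; CellTiter-Glo added, 30 min RT; luminescence read.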

The nature of test [3]: qHTS assay for identifying genotoxic compounds that show differential cytotoxicity against isogenic chicken DT40 cell lines with known DNA damage response pathways - Rad54/Ku70 mutant cell line (AID 743015). Also: potency is read from the fitted curve at half-maximal effect; nearly all actives have a fitted effect of over 60% in size.
Test [4] in a line: qHTS assay to identify small molecule antagonists of the androgen receptor (AR) signaling pathway using the MDA cell line - cell viability counter screen (AID 743041; also: nearly all actives have a fitted effect of over 45% in size; also: potency is read from the fitted curve at half-maximal effect). The gist of the method: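 Compound exposure lasted 16 h at 37C in MDA-kb2 AR-luc cells stimulated with R1881. Protease-based CellTiter-Fluor reagent was applied for the final 30 min and fluorescence measured.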

A short description of test [5]: qHTS assay to identify small molecule antagonists of the thyroid receptor (TR) signaling pathway - cell viability counter screen (AID 743064). Also: nearly all actives have a fitted effect of over 50% in size. Also: potency is read from the fitted curve at half-maximal effect. The essentials:
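Compounds were tested on GH3.TRE-Luc cells in the presence of T3 at 1 nM final. Following 23.5 h at 37 °C, cell viability was quantified by CellTiter-Fluor.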

Test [6] is described as follows: qHTS assay to identify small molecule antagonists of the thyroid receptor (TR) signaling pathway (AID 743065). Also: nearly all actives have a fitted effect of over 55% in size. Also: potency is read from the fitted curve at half-maximal effect. The essentials: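 GH3.TRE-Luc rat pituitary cells (two TREs driving luciferase) were dosed with compound, then stimulated with 1 nM T3 (final) for 23.5 h at 37 C. ONE-Glo luminescence was the read-out, with CellTiter-Fluor fluorescence as the cytotoxicity counter-screen.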

The nature of test [7]: qHTS assay to identify small molecule antagonists of the estrogen receptor alpha (ER-alpha) signaling pathway using the BG1 cell line - cell viability counter screen (AID 743081).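 Also: compound given together with 17beta-estradiol as the ER stimulus; nearly all actives have a fitted effect of over 45% in size.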 Also: potency is read from the fitted curve at half-maximal effect.
In test [8] the target is Aromatase (Homo sapiens) (UniProt P11511). The test is described as follows: qHTS assay to identify aromatase inhibitors (AID 743083). Also: nearly all actives have a fitted effect of over 55% in size. Also: potency is read from the fitted curve at half-maximal effect.
Sequence of Aromatase (Homo sapiens) (P11511 whole entry, looked up): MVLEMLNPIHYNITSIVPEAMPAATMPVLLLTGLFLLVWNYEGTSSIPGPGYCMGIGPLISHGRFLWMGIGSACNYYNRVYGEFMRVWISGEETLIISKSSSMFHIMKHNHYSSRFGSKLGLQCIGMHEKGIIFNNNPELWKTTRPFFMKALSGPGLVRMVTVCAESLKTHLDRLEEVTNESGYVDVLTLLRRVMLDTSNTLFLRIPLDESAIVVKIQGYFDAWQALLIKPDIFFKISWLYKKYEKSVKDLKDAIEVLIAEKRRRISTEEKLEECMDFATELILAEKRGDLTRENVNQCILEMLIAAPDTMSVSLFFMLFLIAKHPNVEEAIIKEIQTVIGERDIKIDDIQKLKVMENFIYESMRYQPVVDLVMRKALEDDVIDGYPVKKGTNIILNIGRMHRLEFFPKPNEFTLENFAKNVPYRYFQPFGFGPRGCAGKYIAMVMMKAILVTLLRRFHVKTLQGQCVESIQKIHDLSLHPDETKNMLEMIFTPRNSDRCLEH
Test [9] has as its system thyroid hormone receptor (rat, GH3 cells). The test is described as follows: qHTS assay to identify small molecule agonists of the thyroid receptor (TR) signaling pathway (AID 743066; calls by dose curve; also: % is scaled to controls: 0 for no effect and ±100 for the full control effect).
In test [10] the target is Estrogen receptor (Homo sapiens) (UniProt P03372). The experiment in a line: qHTS assay to identify small molecule antagonists of the estrogen receptor alpha (ER-alpha) signaling pathway (AID 743069; active = well fitted curve in the direction sought with a large enough effect in the signal ratio in the repeat runs, not every such curve was filed as active; inconclusive = weak or mixed curves, or effect the other way; inactive = no such curve, though single readings can be large or run the other way; the % refers to the signal ratio; also: % is scaled to controls: 0 for no effect and ±100 for the full control effect). The gist of the method: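 In this cell-based reporter format, GripTite HEK293 cells harbouring ER-alpha-UAS-bla were grown overnight with 2% charcoal-stripped FBS, dosed with DMSO-dissolved compounds, then challenged with 17beta-estradiol. After 18 hr at 37C, beta-lactamase activity was detected by FRET fluorescence.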
Sequence of Estrogen receptor (Homo sapiens) (P03372 whole entry, looked up): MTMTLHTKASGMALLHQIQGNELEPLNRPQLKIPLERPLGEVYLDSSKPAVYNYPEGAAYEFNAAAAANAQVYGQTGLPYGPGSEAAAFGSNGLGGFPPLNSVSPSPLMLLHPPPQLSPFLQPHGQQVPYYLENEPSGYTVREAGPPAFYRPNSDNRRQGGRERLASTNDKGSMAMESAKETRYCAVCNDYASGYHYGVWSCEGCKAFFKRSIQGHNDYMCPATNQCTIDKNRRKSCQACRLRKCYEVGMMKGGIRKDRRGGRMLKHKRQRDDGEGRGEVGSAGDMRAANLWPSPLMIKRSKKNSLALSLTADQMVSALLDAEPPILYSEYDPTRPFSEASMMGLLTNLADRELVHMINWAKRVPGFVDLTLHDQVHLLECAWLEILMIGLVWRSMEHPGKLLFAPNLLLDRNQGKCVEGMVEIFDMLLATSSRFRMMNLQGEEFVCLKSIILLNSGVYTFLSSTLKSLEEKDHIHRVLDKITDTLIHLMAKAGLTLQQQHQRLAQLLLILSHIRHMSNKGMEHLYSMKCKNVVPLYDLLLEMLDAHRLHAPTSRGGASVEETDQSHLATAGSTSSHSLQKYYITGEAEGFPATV

Test [11] is described as follows: qHTS assay to identify small molecule antagonists of the estrogen receptor alpha (ER-alpha) signaling pathway - cell viability counter screen (AID 743074; calls by dose curve; also: nearly all actives have a fitted effect of over 45% in size; also: potency is read from the fitted curve at half-maximal effect).
Test [12] addresses Estrogen receptor (Homo sapiens) (UniProt P03372). The experiment in a line: qHTS assay to identify small molecule agonists of the estrogen receptor alpha (ER-alpha) signaling pathway (AID 743075; calls by dose curve; also: potency is read from the fitted curve at half-maximal effect; as to activation: % is scaled to controls: 0 for no effect and ±100 for the full control effect). The settings on record: HEK293 ER-alpha-UAS-bla, beta-lactamase FRET ratio, 18 h; activation: at 70.1 µM (top of the series).
Test [13] is described as follows: qHTS assay to identify small molecule antagonists of the androgen receptor (AR) signaling pathway - cell viability counter screen (AID 743033; also: nearly all actives have a fitted effect of over 45% in size; also: potency is read from the fitted curve at half-maximal effect).
The target in test [14] is Androgen receptor (Homo sapiens) (UniProt P10275). The test is described as follows: qHTS assay to identify small molecule agonists of the androgen receptor (AR) signaling pathway using the MDA cell line (AID 743040; also: % is scaled to controls: 0 for no effect and ±100 for the full control effect; nearly all actives have a fitted effect of over 20% in size). The essentials:
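Testing was done with the MDA-kb2 AR-luc line, a human breast carcinoma stably transfected with MMTV-luciferase containing AR and GR response elements. Cells were exposed 16 h at 37C before ONE-Glo luminescence detection.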

Test [15] has the same target. The experiment in a line: qHTS assay to identify small molecule antagonists of the androgen receptor (AR) signaling pathway using the MDA cell line (AID 743042; also: potency is read from the fitted curve at half-maximal effect; nearly all actives have a fitted effect of over 55% in size). The essentials: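 MDA-kb2 breast carcinoma cells carrying MMTV-luciferase (AR/GR responsive) were co-treated with compounds and the agonist R1881 for 16 h at 37C. Inhibition read as ONE-Glo luminescence; CellTiter-Fluor fluorescence measured in parallel for cytotoxicity.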

Test [16] is described as follows: qHTS assay for identifying genotoxic compounds that show differential cytotoxicity against isogenic chicken DT40 cell lines with known DNA damage response pathways - Rev3 mutant cell line (AID 743014).
Test [17] is described as follows: qHTS assay to identify small molecule antagonists of the estrogen receptor alpha (ER-alpha) signaling pathway using the BG1 cell line (AID 743080; calls by dose curve;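 also: BG1 cells stimulated with 17beta-estradiol alongside compound; potency is read from the fitted curve at half-maximal effect; nearly all actives have a fitted effect of over 25% in size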). The essentials: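 Quantitative HTS on the Tox21 10K library: BG1 cells with endogenous ER-alpha and ERE-luciferase reporter, 17beta-estradiol stimulation, 21.5 h compound exposure, luminescence endpoint with parallel fluorescence cytotoxicity counter-read.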

The target in test [18] is Estrogen receptor (Homo sapiens) (UniProt P03372). The experiment in a line: qHTS assay to identify small molecule agonists of the estrogen receptor alpha (ER-alpha) signaling pathway using the BG1 cell line (AID 743079). Also: potency is read from the fitted curve at half-maximal effect; nearly all actives have a fitted effect of over 20% in size. The conditions noted are these: BG1Luc4E2 cells, ERE-luciferase agonist, 22 h.

Several values for one entry are separate records, joined by “and”; a condition that tells them apart may be missing. Equal entries are not always repeated. More than one record can exist for a structure, and the calls need not agree. Activity calls are given as the source filed them. Unless noted, calls follow the shape of the dose curve; as a rule, active = well fitted curve in the direction sought with a large enough effect in the repeat runs; inconclusive = weak or mixed curves; inactive = no such curve, though single readings can be large; an effect the other way counts as inactive or inconclusive.

Sequence of Androgen receptor (Homo sapiens) (P10275 whole entry, looked up): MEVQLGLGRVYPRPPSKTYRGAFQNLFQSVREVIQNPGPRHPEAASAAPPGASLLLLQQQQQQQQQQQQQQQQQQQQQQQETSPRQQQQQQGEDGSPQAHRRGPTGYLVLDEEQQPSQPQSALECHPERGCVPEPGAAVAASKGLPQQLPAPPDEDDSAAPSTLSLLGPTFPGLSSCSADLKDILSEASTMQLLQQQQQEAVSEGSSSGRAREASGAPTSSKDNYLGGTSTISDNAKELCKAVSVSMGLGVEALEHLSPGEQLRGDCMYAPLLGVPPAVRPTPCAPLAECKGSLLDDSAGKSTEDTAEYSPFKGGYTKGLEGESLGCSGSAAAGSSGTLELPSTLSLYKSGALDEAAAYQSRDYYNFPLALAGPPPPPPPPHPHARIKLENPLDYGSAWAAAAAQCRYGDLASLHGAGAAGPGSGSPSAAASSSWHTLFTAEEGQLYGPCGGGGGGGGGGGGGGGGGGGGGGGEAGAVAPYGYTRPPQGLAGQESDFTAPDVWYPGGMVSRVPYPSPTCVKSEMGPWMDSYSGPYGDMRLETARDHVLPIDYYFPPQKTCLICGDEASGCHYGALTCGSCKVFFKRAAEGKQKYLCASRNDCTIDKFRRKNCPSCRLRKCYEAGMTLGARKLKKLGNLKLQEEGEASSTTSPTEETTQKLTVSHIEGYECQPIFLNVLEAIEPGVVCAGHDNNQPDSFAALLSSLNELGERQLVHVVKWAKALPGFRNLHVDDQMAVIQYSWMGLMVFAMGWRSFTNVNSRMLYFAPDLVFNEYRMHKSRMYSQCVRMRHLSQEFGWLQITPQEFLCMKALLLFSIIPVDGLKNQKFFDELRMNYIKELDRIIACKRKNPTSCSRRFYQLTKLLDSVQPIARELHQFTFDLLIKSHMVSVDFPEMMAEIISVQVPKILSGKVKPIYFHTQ

With `CCc1cc(SCc2sc(-c3ccc(C(F)(F)F)cc3)nc2CN2CCN(c3ccc(OC)cc3)CC2)ccc1OCC(=O)O`, the Potency in test [1] was 49 µM (active); in test [2], 43.3 µM (active); in test [3] it was 30.6 µM (active); in test [5], 24.3 µM (active); in test [6], 12.2 µM (active); in [8] it was 54.5 µM (active). The Potency entry in [4] and in test [7] was “inactive” each time.
As to `Cc1cc2c(cc1C(F)(F)F)N(C(=O)Nc1ccc(Oc3cccnc3C)nc1)CC2`, the Potency result in test [1], in test [5], in [9], in test [10], in test [11] and in [12] was “inactive” throughout. The Potency result in test [7] is “inactive”. For the same molecule, the Potency is 1.24 µM (active) in [2], 22 µM (active) in test [3] and 22 µM (active) in test [6].
As to `Cc1cc(CCN2CCN(c3nsc4ccccc34)CC2)cc2c1NC(=O)CC2(C)C`, the Potency is 49 µM (active) in test [1]; 3.06 µM (active) in test [2]; 13.8 µM (active) in [13]; 48.6 µM (active) in test [4]; 15.4 µM (active) in [15]; 43.3 µM (active) in [5]. In addition, the Potency in test [6] was 27.3 µM (active); in [11], 27.5 µM (active); in test [7], 54.5 µM (active); in test [8], 24.3 µM (active). For the same molecule, the Potency result in [14] and in [12] was “inactive” each time.
In the case of `CCCCCCCCCCCC(=O)NCCCN(C)C`, the Potency in test [1] is 30.9 µM (active); in [2], 6.11 µM (active); in test [3], 6.86 µM (active); in [5], 17.2 µM (active); in test [6], 17.2 µM (active); in [11], 49 µM (active). The results for the Potency in [7] and in [8] were 61.1 µM (active) and 43.3 µM (active), respectively. Moreover, the Potency entry in [14] is “inactive”.
Turning to `CC(=O)N1CCN(c2ccc(OC[C@H]3CO[C@](Cn4ccnc4)(c4ccc(Cl)cc4Cl)O3)cc2)CC1`, the Potency result in test [1], in [9], in test [10], in test [12], in test [7] and in test [8] was “inactive” each time. The Potency in test [16] was 23.7 µM (active) and 4.33 µM (active); in test [3], 21.1 µM (active) and 6.11 µM (active); in test [13], “inactive and 19.5 µM (active)”; in test [5], “inactive and 21.7 µM (active)”; in test [6], 26.6 µM (active) and 15.4 µM (active); in test [11], “inactive and 43.6 µM (active)”. Besides, the Potency in test [17] was 13.3 µM (active).
For `CCCCCCCCCCCCc1ccc(O)cc1`, the Potency in test [1] is 21.9 µM (active); in test [13], 34.7 µM (active); in test [4], 54.5 µM (active); in test [5] it was 13.7 µM (active); in [6], 13.7 µM (active); in test [11], 49 µM (active). The Potency in test [12] was 3.09 µM [inconclusive] (active); in test [18] it was 969 nM (active); in [8], 48.6 µM (active).
As for `CCCN(CCC)c1c([N+](=O)[O-])cc(C(F)(F)F)c(N)c1[N+](=O)[O-]`, the Potency was 48.9 µM (active) in test [1]; 12.2 µM (active) in [3]; 60.9 µM (active) in test [4]; 13.6 µM (active) in [5]; 13.6 µM (active) in test [6]; 15.3 µM (active) in [8].
As for `NC(=NCCCCCCN=C(N)/N=C(\N)Nc1ccc(Cl)cc1)/N=C(\N)Nc1ccc(Cl)cc1`, the Potency in [1] is 21.3 µM (active) [middle of 5 runs]; in test [16], 15.3 µM (active) [middle of 5 runs]; in [3] it was 17.1 µM (active) [middle of 5 runs]; in test [5], 8.56 µM (active) [middle of 5 runs]; in [6], 6.06 µM (active) [middle of 5 runs]; in test [11], 25 µM (active) [middle of 4 runs]. In addition, the Potency entry is “inactive and 68.2 µM (active)” in [7]; 24.1 µM (active) [middle of 4 runs] in [8]. The Potency entry in test [4] and in [9] was “inactive” in each case.
Regarding `O=C(NO)C1(NS(=O)(=O)c2ccc(Oc3ccc(F)cc3)cc2)CCOCC1`, the Potency entry in [1], in test [5], in [6], in [9], in test [10] and in [11] was “inactive” in each case. Besides, the Potency result in test [12], in test [7] and in test [8] was “inactive” each time. For the same molecule, the Potency in test [16] and in test [3] was 30.6 µM (active) in each case.
On to `O=C(c1ccc(O)cc1O)c1ccc(O)cc1O`, for which the Potency entry in test [1], in test [14], in test [4], in test [5], in [9] and in test [10] was “inactive” in each case. In addition, the Potency result in [11], in test [7] and in test [8] was “inactive” each time. In addition, the Potency in test [6] was 30.7 µM (active) and 54.5 µM (active); in test [12], 11 µM [inconclusive] (active) and 9.77 µM [inconclusive] (active); in test [18], 4.33 µM (active) and 15.4 µM (active).
